Compounds without any hit were thinned out: in the full panel of roughly 83,000, 20% have a hit.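 The endpoint reported here, percent growth, reads 100 for growth as untreated, 0 for no net growth and -100 for all cells dead.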 Active and inactive are the calls of the source. Rule for the calls: active = growth percent below 10; inactive = the rest.
Assays:
Assay in all cases: NCI-60 one-dose screen, 48 h (100 = growth as untreated, 0 = no growth, -100 = all killed)
Conditions in all cases: 10 µM unless noted
NCI-H23 lung = tested on: NCI-H23 lung
NCI-H226 lung = tested on: NCI-H226 lung
NCI-H322M lung = tested on: NCI-H322M lung
HOP-62 NSCLC = tested on: HOP-62 NSCLC
NCI-H460 lung = tested on: NCI-H460 lung
HOP-92 NSCLC = tested on: HOP-92 NSCLC
NCI-H522 lung = tested on: NCI-H522 lung
A549/ATCC NSCLC = tested on: A549/ATCC NSCLC
786-0 renal = tested on: 786-0 renal
COLO 205 colon = tested on: COLO 205 colon
DU-145 prostate = tested on: DU-145 prostate
K-562 leukemia = tested on: K-562 leukemia
MALME-3M melanoma = tested on: MALME-3M melanoma
MDA-MB-231 breast = tested on: MDA-MB-231 breast
RXF 393 renal = tested on: RXF 393 renal
SF-268 CNS = tested on: SF-268 CNS
SF-295 CNS = tested on: SF-295 CNS
SF-539 CNS = tested on: SF-539 CNS
UACC-257 melanoma = tested on: UACC-257 melanoma
M14 melanoma = tested on: M14 melanoma

Measured: growth

CCOC(=O)N1CCN(CCCCOc2ccc(C(C)(C)CC)cc2)CC1
inactive: NCI-H23 lung 89.4% | NCI-H226 lung 88.5% | NCI-H322M lung 113% | HOP-62 NSCLC 100% | NCI-H460 lung 105% | HOP-92 NSCLC 86.3% | NCI-H522 lung 77.8% | A549/ATCC NSCLC 95.7% | 786-0 renal 99.7% | COLO 205 colon 105% | DU-145 prostate 104% | K-562 leukemia 68.1% | MALME-3M melanoma 92.3% | MDA-MB-231 breast 102% | RXF 393 renal 111% | SF-268 CNS 105% | SF-295 CNS 98.4% | SF-539 CNS 104% | UACC-257 melanoma 94% | M14 melanoma 87.9%

C=C(C)[C@@H]1CC[C@]2(CN)CC[C@]3(C)[C@H](CC[C@@H]4[C@@]5(C)CCC(=O)NC(C)(C)[C@@H]5CC[C@]43C)[C@@H]12
inactive: NCI-H23 lung 85.3% | NCI-H226 lung 88.1% | NCI-H322M lung 89.1% | HOP-62 NSCLC 81.6% | NCI-H460 lung 90.3% | HOP-92 NSCLC 54.6% | NCI-H522 lung 88% | A549/ATCC NSCLC 59.3% | 786-0 renal 84.6% | COLO 205 colon 75.9% | DU-145 prostate 75% | MDA-MB-231 breast 58.7% | RXF 393 renal 59% | SF-268 CNS 64.5% | SF-295 CNS 82.1% | SF-539 CNS 75.2% | UACC-257 melanoma 29.6% | M14 melanoma 70.9%
active: K-562 leukemia -4.63% | MALME-3M melanoma -14.1%

N#C/C(=C\c1ccc(-c2cccc(C(F)(F)F)c2)o1)c1nc(-c2ccco2)cs1
inactive: NCI-H23 lung 91.8% | NCI-H226 lung 84.1% | NCI-H322M lung 89.2% | HOP-62 NSCLC 105% | NCI-H460 lung 94.4% | HOP-92 NSCLC 86.9% | NCI-H522 lung 90% | A549/ATCC NSCLC 104% | 786-0 renal 102% | COLO 205 colon 118% | DU-145 prostate 105% | K-562 leukemia 92.3% | MALME-3M melanoma 93.8% | MDA-MB-231 breast 78.9% | RXF 393 renal 107% | SF-268 CNS 99.8% | SF-295 CNS 94.2% | SF-539 CNS 91.4% | UACC-257 melanoma 105% | M14 melanoma 97.8%

CCCCCCCN(CCCCCCC)C(=N)c1ccnc2ccccc12
inactive: NCI-H226 lung 39.3% | SF-268 CNS 33%
active: NCI-H23 lung 0.856% | NCI-H322M lung -2.85% | HOP-62 NSCLC -57.2% | NCI-H460 lung -83.9% | HOP-92 NSCLC -4.56% | NCI-H522 lung -46.7% | A549/ATCC NSCLC -57.4% | 786-0 renal -93.6% | COLO 205 colon -72.9% | DU-145 prostate 1.08% | K-562 leukemia -14.9% | MALME-3M melanoma -76.2% | MDA-MB-231 breast -71.3% | RXF 393 renal -76% | SF-295 CNS -78.3% | SF-539 CNS -82% | UACC-257 melanoma -69.4% | M14 melanoma -64%

COc1cc(/C=N/NC(=S)NNC(=S)NC2CCCCC2)cc(OC)c1OC
inactive: NCI-H23 lung 97.4% | NCI-H226 lung 91.2% | NCI-H322M lung 93.7% | HOP-62 NSCLC 94.8% | NCI-H460 lung 97.1% | HOP-92 NSCLC 91.2% | NCI-H522 lung 89.3% | A549/ATCC NSCLC 100% | 786-0 renal 102% | COLO 205 colon 102% | DU-145 prostate 92.5% | K-562 leukemia 88.6% | MALME-3M melanoma 95.2% | MDA-MB-231 breast 77.2% | RXF 393 renal 95.6% | SF-268 CNS 102% | SF-295 CNS 98.7% | SF-539 CNS 94.8% | UACC-257 melanoma 107% | M14 melanoma 95.2%

Cc1ccc(NC2CC(=O)N(c3c(C)cc(C)cc3C)C2=O)c(C)c1 (stereo not given)
inactive: NCI-H23 lung 108% | NCI-H226 lung 109% | NCI-H322M lung 101% | HOP-62 NSCLC 110% | NCI-H460 lung 108% | HOP-92 NSCLC 94.5% | NCI-H522 lung 98.6% | A549/ATCC NSCLC 102% | 786-0 renal 105% | COLO 205 colon 123% | DU-145 prostate 105% | K-562 leukemia 98.2% | MALME-3M melanoma 97.7% | MDA-MB-231 breast 103% | RXF 393 renal 124% | SF-268 CNS 101% | SF-295 CNS 111% | SF-539 CNS 102% | UACC-257 melanoma 99.6% | M14 melanoma 107%

N=C(N)N=Nc1ccc(O)cc1
inactive: NCI-H23 lung 68% [100 µM] | NCI-H226 lung 73.5% [100 µM] | NCI-H322M lung 80.2% [100 µM] | HOP-62 NSCLC 76.9% [100 µM] | NCI-H460 lung 84.1% [100 µM] | HOP-92 NSCLC 84% [100 µM] | NCI-H522 lung 37.7% [100 µM] | A549/ATCC NSCLC 93.3% [100 µM] | 786-0 renal 28.9% [100 µM] | COLO 205 colon 57.2% [100 µM] | DU-145 prostate 80.4% [100 µM] | K-562 leukemia 17% [100 µM] | MALME-3M melanoma 85.2% [100 µM] | MDA-MB-231 breast 103% [100 µM] | RXF 393 renal 20.8% [100 µM] | SF-268 CNS 77.5% [100 µM] | SF-539 CNS 15.2% [100 µM] | UACC-257 melanoma 95.6% [100 µM] | M14 melanoma 81.6% [100 µM]
active: SF-295 CNS 8.54% [100 µM]

COc1cc(-c2c(C#N)c(-c3cccs3)nc3c2c(-c2ccccc2)nn3-c2ccccc2)ccc1O
inactive: NCI-H23 lung 98.4% | NCI-H226 lung 91.2% | NCI-H322M lung 96.6% | HOP-62 NSCLC 74.5% | NCI-H460 lung 77.5% | HOP-92 NSCLC 93.5% | NCI-H522 lung 69.8% | A549/ATCC NSCLC 58.3% | 786-0 renal 85.4% | COLO 205 colon 89.7% | DU-145 prostate 85.6% | K-562 leukemia 66.2% | MALME-3M melanoma 87.2% | MDA-MB-231 breast 87.8% | RXF 393 renal 94.4% | SF-268 CNS 80.4% | SF-295 CNS 98.2% | SF-539 CNS 93.5% | UACC-257 melanoma 81.3% | M14 melanoma 89.3%

Source: PubChem BioAssay (NCI)
